This is an account of results in PubChem BioAssay (NCATS).

Each structure is given as a SMILES string. Results filed as inconclusive are left out. Unmarked numbers belong to inactive results. The source made the active and inactive calls. Calls follow the shape of the dose curve; as a rule, active = well fitted cell-killing curve with a large enough effect; inconclusive = small, poorly fitted or top-dose-only effect, or effect the other way; inactive = no such curve, though single readings can be large or run the other way.

A short description of experiment [1]: Quantitative High-Throughput drug screen in 47 multiple myeloma cell lines against the NCATS MIPE library collection: KMS28PE_JCRB cell viability assay (AID 1918983). Also: nearly all actives have a fitted effect of over 35% in size. The procedure, abridged: (§1)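 qHTS format: cells plated (500/well), pin-dosed with MIPE 4.0 compounds, kept 48 h at 37 °C. Readout was CellTiter-Glo luminescence, median RLU.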
Experiment [2] in a line: Quantitative High-Throughput drug screen in 47 multiple myeloma cell lines against the NCATS MIPE library collection: OCIMY7_PLB cell viability assay (AID 1918987). Also: nearly all actives have a fitted effect of over 65% in size. Summed up:
as §1

Experiment [3] can be described thus: Quantitative High-Throughput drug screen in 47 multiple myeloma cell lines against the NCATS MIPE library collection: OPM1_PLB cell viability assay (AID 1918989). Also: nearly all actives have a fitted effect of over 40% in size. Summed up:
as §1

Experiment [4] in a line: Quantitative High-Throughput drug screen in 47 multiple myeloma cell lines against the NCATS MIPE library collection: U266_ATCC cell viability assay (AID 1919864). Also: nearly all actives have a fitted effect of over 35% in size. Summed up: as §1
Experiment [5] can be described thus: Quantitative High-Throughput drug screen in 47 multiple myeloma cell lines against the NCATS MIPE library collection: XG6_PLB cell viability assay (AID 1919865). Also: nearly all actives have a fitted effect of over 40% in size. The procedure, abridged: as §1
Experiment [6] can be described thus: Quantitative High-Throughput drug screen in 47 multiple myeloma cell lines against the NCATS MIPE library collection: VP6_DJ cell viability assay (AID 1919867). Also: nearly all actives have a fitted effect of over 40% in size. The procedure, abridged:
as §1

Experiment [7] can be described thus: Quantitative High-Throughput drug screen in 47 multiple myeloma cell lines against the NCATS MIPE library collection: UTMC2_PLB cell viability assay (AID 1919868). Also: nearly all actives have a fitted effect of over 55% in size. The note with it: CellTiter-Glo ATP luminescence, 48 h; viability (% of DMSO control): at 45.8 µM (top of the series). Summed up:
as §1
Background: In ATP-based viability assays light output follows the ATP content of the culture.

A short description of experiment [8]: Quantitative High-Throughput drug screen in 47 multiple myeloma cell lines against the NCATS MIPE library collection: PE2_PLB cell viability assay (AID 1919869). Also: nearly all actives have a fitted effect of over 35% in size. The procedure, abridged: as §1
A short description of experiment [9]: Quantitative High-Throughput drug screen in 47 multiple myeloma cell lines against the NCATS MIPE library collection: KMS11_JCRBsus cell viability assay (AID 1919873). Also: nearly all actives have a fitted effect of over 50% in size. The procedure, abridged: as §1
A short description of experiment [10]: Quantitative High-Throughput drug screen in 47 multiple myeloma cell lines against the NCATS MIPE library collection: KMS28BM_JCRB cell viability assay (AID 1919874). Also: nearly all actives have a fitted effect of over 35% in size. The procedure, abridged: as §1
Experiment [11] can be described thus: Quantitative High-Throughput drug screen in 47 multiple myeloma cell lines against the NCATS MIPE library collection: KMS34_JCRB cell viability assay (AID 1918985). Also: nearly all actives have a fitted effect of over 40% in size. The procedure, abridged: as §1
Experiment [12] can be described thus: Quantitative High-Throughput drug screen in 47 multiple myeloma cell lines against the NCATS MIPE library collection: OCIMY5_PLB cell viability assay (AID 1918988). Also: nearly all actives have a fitted effect of over 65% in size. The procedure, abridged:
as §1

Experiment [13] is described as follows: Quantitative High-Throughput drug screen in 47 multiple myeloma cell lines against the NCATS MIPE library collection: SKMM1_PLB cell viability assay (AID 1919863). Also: nearly all actives have a fitted effect of over 35% in size. As to conditions: SKMM1 myeloma viability, CellTiter-Glo ATP, 48 h; viability: active compounds read low. Summed up: as §1
Experiment [14] can be described thus: Quantitative High-Throughput drug screen in 47 multiple myeloma cell lines against the NCATS MIPE library collection: XG1_PLB cell viability assay (AID 1919866). Also: nearly all actives have a fitted effect of over 35% in size. Summed up:
as §1

Experiment [15] is described as follows: Quantitative High-Throughput drug screen in 47 multiple myeloma cell lines against the NCATS MIPE library collection: RPMI8226_ATCC cell viability assay (AID 1919871). Also: nearly all actives have a fitted effect of over 30% in size. The procedure, abridged: as §1
Experiment [16] in a line: Quantitative High-Throughput drug screen in 47 multiple myeloma cell lines against the NCATS MIPE library collection: OPM2_DSMZ cell viability assay (AID 1919872). Also: nearly all actives have a fitted effect of over 30% in size. Summed up:
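CellTiter-Glo luminescence (ATP) after 48 h compound exposure, 37C/5% CO2; 500 cells/well; MIPE 4.0 approved/investigational drugs pinned in; DMSO = 100%, media only = 0% viability.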

The nature of experiment [17]: Quantitative High-Throughput drug screen in 47 multiple myeloma cell lines against the NCATS MIPE library collection: PCM6_Riken cell viability assay (AID 1919870). Also: nearly all actives have a fitted effect of over 30% in size. The procedure, abridged: as §1
Potency is read from the fitted curve at half-maximal effect.

`CCn1c(-c2nonc2N)nc2c(C#CC(C)(C)O)ncc(OC[C@H]3CCCNC3)c21`: the Potency was 0.296 µM (active) in experiment [1]; 8.33 µM (active) in experiment [2]; 0.148 µM (active) in experiment [3]; 23.5 µM (active) in experiment [4]; 18.7 µM (active) in experiment [5]; 14.8 µM (active) in [6]. Also, the Potency was 0.059 µM (active) in experiment [7], 9.35 µM (active) in [8], 2.96 µM (active) in experiment [9] and 0.372 µM (active) in experiment [10].

For the compound `COc1ccc(COc2cc3oc(=O)c4cc(C(C)O)ccc4c3cc2OC)cc1` (stereo not given), the Potency in [1] was 23.5 µM (active); in experiment [11] it was 18.7 µM (active); in experiment [12], 20.9 µM (active); in experiment [3], 18.7 µM (active); in experiment [13], 20.9 µM (active); in [4], 13.2 µM (active). Further, the Potency is 13.2 µM (active) in [14]; 14.8 µM (active) in experiment [6]; 20.9 µM (active) in experiment [7]; 14.8 µM (active) in experiment [8]; 20.9 µM (active) in [15].

Consider `Nc1nc2ccc(OC(F)(F)F)cc2s1`, for which the results for the Potency in [1], in [6] and in experiment [16] were 23.5 µM (active), 18.7 µM (active) and 18.7 µM (active), respectively. In addition, the Potency result in experiment [2], in [8], in experiment [9] and in experiment [10] was “inactive” throughout.

Take `Cc1cc(Nc2nc(N[C@@H](C)c3ncc(F)cn3)ncc2Cl)n[nH]1`: the Potency in experiment [1] was 20.9 µM (active); in [12], 7.43 µM (active); in [3] it was 18.7 µM (active); in [4], 9.35 µM (active); in [5], 2.96 µM (active); in experiment [6], 6.62 µM (active). In addition, the Potency was 6.62 µM (active) in experiment [7], 10.5 µM (active) in [8], 6.62 µM (active) in experiment [17] and 11.8 µM (active) in experiment [15].

Consider `COc1ccc(CCN2CCN(CCCc3ccccc3)CC2)cc1OC`, for which the Potency result in experiment [1], in experiment [3], in experiment [14], in [8], in experiment [17] and in [15] was “inactive” each time. Also, in [13], the viability is 104%. Moreover, the Potency was 4.69 µM (active) in [5] and 2.09 µM (active) in [10].

As for `CN(C)c1ccc(C2Nc3ccc4ccccc4c3C3=C2C(=O)CC(C)(C)C3)cc1Br` (stereo not given), the Potency in experiment [1] is 23.5 µM (active); in experiment [2] it was 0.935 µM (active); in [12] it was 23.5 µM (active); in experiment [8], 5.26 µM (active). In addition, the Potency entry in [11], in experiment [17], in [16] and in [10] was “inactive” throughout.

For the compound `CCC(C)n1ncn(-c2ccc(N3CCN(c4ccc(OC[C@H]5CO[C@](Cn6cncn6)(c6ccc(Cl)cc6Cl)O5)cc4)CC3)cc2)c1=O` (stereo not given in full), the Potency in [1] is 14.8 µM (active); in experiment [12] it was 2.96 µM (active); in [13], 14.8 µM (active); in experiment [15], 3.32 µM (active); in [16], 4.69 µM (active); in experiment [9], 1.32 µM (active). The Potency entry in [2], in experiment [3], in experiment [4], in [14] and in [8] was “inactive” each time.

On to `CCOC(=O)N1CCC(=C2c3ccc(Cl)cc3CCc3cccnc32)CC1`, for which the Potency in [11] is 26.4 µM (active); in [12], 20.9 µM (active); in [13] it was 20.9 µM (active); in [4] it was 33.2 µM (active); in [9], 20.9 µM (active); in experiment [10], 23.5 µM (active). Also, the Potency entry in experiment [7] was “inactive”.

In the case of `CCOc1ccn(-c2ccc(F)cc2)c(=O)c1C(=O)Nc1ccc(Oc2ccnc(N)c2Cl)c(F)c1`, the Potency in experiment [12] was 8.33 µM (active); in experiment [5], 11.8 µM (active); in [14] it was 3.32 µM (active); in experiment [7], 13.2 µM (active); in [8], 13.2 µM (active). For the same compound, the Potency result in experiment [16] is “inactive”.

Regarding `Fc1ccc(Cl)cc1-c1nc(Nc2ccncc2)c2nccnc2n1`, the Potency in [11] was 1.32 µM (active); in experiment [3], 14.8 µM (active); in [5], 3.32 µM (active); in [8], 7.43 µM (active); in experiment [17] it was 5.9 µM (active). Further, the Potency result in experiment [2], in experiment [15], in [16] and in experiment [10] was “inactive” throughout. In [13], the viability is 120%.

Take `Cc1cc(-c2ccc(CC(=O)Nc3ccc(-c4cccnc4)cc3)cc2)ccn1`: the Potency was 23.5 µM (active) in experiment [2]; 16.6 µM (active) in [12]; 20.9 µM (active) in [3]; 11.8 µM (active) in experiment [6]; 11.8 µM (active) in [17]; 5.9 µM (active) in experiment [15]. Besides, in experiment [9], the Potency was 20.9 µM (active). Moreover, the Potency entry in experiment [16] was “inactive”.

For `O=C1CCCC2=C1C(c1[nH]ncc1Cl)N=C(Nc1nc3ccccc3o1)N2` (stereo not given), the Potency was 8.33 µM (active) in experiment [2]; 23.5 µM (active) in experiment [12]; 10.5 µM (active) in experiment [3]; 10.5 µM (active) in experiment [13]; 23.5 µM (active) in [5]; 0.0935 µM (active) in experiment [6]. In addition, the Potency in [8] is 0.526 µM (active). Also, the Potency entry in [16] was “inactive”.

What is called viability is a read-out of living cells in per cent, often relative to untreated cells.
